Screens as filed in PubChem.
MCL1 BIM primary = inhibitors of MCL1 binding to BIM-BH3, primary screen, biochemical, fluorescence polarization; GST-MCL1 / FITC-Bim-BH3 fluorescence polarization; inhibition, % at 10.9 µM; actives 0.68% (n = 320,000);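 active means inhibition above the mean inhibition of all tested compounds plus 3 SD, set per campaign, cut at about 40% in these data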;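 further: 0% = DMSO wells and 100% = unlabeled Bim-BH3 peptide control; higher means more loss of mP so more displacement of Bim peptide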
EBV gp42 inh = Epstein-Barr virus gp42 inhibitors, primary screen, biochemical, uHTS, fluorescence polarization | Fluorescence polarization binding assay, mP read-out | inhibition, % (tested at 21.74 µM) | actives 0.42% (n = 220,000) | AID 1085, 2008; in the data active means inhibition above about 50%
MEX-5 binding = MEX-5 zinc finger RNA-binding disruptors – biochemical, C. elegans, fluorescence polarization, MLPCN library, primary screen; activity score (negative = inhibition of binding), % at 10 µM; Zinc finger protein mex-5 (Caenorhabditis elegans), Q9XUB2; actives 0.38% (n = 300,000); MEX-5/FITC-TCR2 RNA binding; active compounds read low;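 active means inhibition past about -25% in most replicates, and total fluorescence under double the plate's negative control median, limit read from the data; inconclusive means replicates evenly split on the limit, or fluorescence at least double controls; inactive means too little inhibition in most replicates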;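 further: 0% = DMSO and -100% = 5 µM competing unlabeled TCR2 RNA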
Target sequence (Q9XUB2 whole entry, looked up): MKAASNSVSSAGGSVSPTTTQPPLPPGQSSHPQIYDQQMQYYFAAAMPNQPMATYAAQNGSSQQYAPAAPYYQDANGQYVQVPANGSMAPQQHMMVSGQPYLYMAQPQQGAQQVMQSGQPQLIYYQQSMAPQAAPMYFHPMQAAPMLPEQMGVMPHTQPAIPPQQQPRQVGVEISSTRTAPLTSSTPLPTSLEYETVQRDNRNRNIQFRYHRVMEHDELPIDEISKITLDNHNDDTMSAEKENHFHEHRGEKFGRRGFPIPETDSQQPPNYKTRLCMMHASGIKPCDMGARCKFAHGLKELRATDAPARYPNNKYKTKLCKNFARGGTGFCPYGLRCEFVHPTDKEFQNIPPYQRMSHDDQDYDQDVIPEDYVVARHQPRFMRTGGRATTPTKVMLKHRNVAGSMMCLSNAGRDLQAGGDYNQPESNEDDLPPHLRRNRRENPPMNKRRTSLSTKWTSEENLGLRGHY
GLD-1 TGE inh = GLD-1/TGE RNA complex disruptors, primary screen, biochemical, fluorescence polarization. purified GLD-1 + fluorescein TGE RNA. inhibition, % at 5.96 µM. actives 0.44% (n = 320,000). AID 2280, 2010;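 active means percent inhibition above a per-plate cutoff, the plate mean of test compounds plus 3 SD, cut at about 30% in these data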;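 further: 0% = DMSO wells with GLD-1 and probe and 100% = wells lacking GLD-1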
BCLXL inh = inhibitors of human Bcl-xL, primary screen, biochemical, fluorescence polarization, HTS. actives 0.7% (n = 320,000). GST-Bcl-xL / FITC-Bim BH3 peptide fluorescence polarization. inhibition, % at 10.9 µM. Bcl-2-like protein 1 (Homo sapiens), Q07817. AID 2129, 2009;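 active means inhibition above the mean of all tested compounds plus 3 SD, cutoff set per campaign, cut at about 30% in these data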;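 further: 0% = DMSO wells and 100% = unlabeled Bim-BH3 peptide competitor; inhibitors lower millipolarization by displacing the labeled peptide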
Target sequence (Q07817 whole entry, looked up): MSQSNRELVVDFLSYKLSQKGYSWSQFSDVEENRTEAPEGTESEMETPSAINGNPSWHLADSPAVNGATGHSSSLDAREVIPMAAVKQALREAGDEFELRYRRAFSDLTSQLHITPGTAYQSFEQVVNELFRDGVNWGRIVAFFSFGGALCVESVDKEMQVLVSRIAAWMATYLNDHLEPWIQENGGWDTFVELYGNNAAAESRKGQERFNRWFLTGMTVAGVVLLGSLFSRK
Bcl-xL conf = Bcl-xL inhibitors blocking Bim BH3 binding, confirmation, counter-screen for MCL1 inhibitor project, biochemical, fluorescence polarization; shares compounds with MCL1 BIM primary; GST-Bcl-xL / FITC-Bim BH3 peptide FP binding; inhibition, % at 10.9 µM; actives 54% (n = 1,700);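 active means inhibition above a cutoff equal to the mean inhibition of all tested compounds plus 3 SD, cut at about 30% in these data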;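 further: 0% = DMSO wells and 100% = unlabeled Bim BH3 control peptide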
MCL1 inh confirm = inhibitors of MCL1 binding to BIM-BH3, confirmation, biochemical, fluorescence polarization, triplicate; shares compounds with MCL1 BIM primary; GST-MCL1 / FITC-Bim-BH3 fluorescence polarization; inhibition, % at 10.9 µM; actives 61% (n = 1,700); AID 2168, 2009;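 active means inhibition above the average of all tested compounds plus 3 SD, cut at about 40% in these data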;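 further: 0% = DMSO wells and 100% = unlabeled Bim-BH3 control peptide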
GLD1 RNA confirm = GLD-1/TGE RNA binding inhibitors, retest, confirmation, biochemical, fluorescence polarization, triplicate; GLD-1/FL-TGE RNA fluorescence polarization; inhibition, % at 5.96 µM; actives 10% (n = 550); AID 2459, 2010; shares compounds with GLD-1 TGE inh;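 active means average inhibition across triplicates above the hit cutoff set in the primary screen, cut at about 32% in these data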;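 further: 0% = GLD-1 with RNA probe and DMSO and 100% = wells lacking GLD-1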
An asterisk follows results filed as active. This is a sample that favours compounds with a hit; in the whole collection about 1.3% have one here.

How did O=C1CC(/C=C/c2ccccn2)=Nc2ccccc2N1 do in these assays?
MCL1 BIM primary: 53.4*; EBV gp42 inh: -10.7; MEX-5 binding: 0.4; GLD-1 TGE inh: 31.6*; BCLXL inh: 56.3*; Bcl-xL conf: 1.1; MCL1 inh confirm: -1.2; GLD1 RNA confirm: -0.1

How did CNc1nc2cc([N+](=O)[O-])c([N+](=O)[O-])cc2nc1NC do in these assays?
MCL1 BIM primary: 98.2*; EBV gp42 inh: 7.2; MEX-5 binding: 2.5; GLD-1 TGE inh: 98.3*; BCLXL inh: 89.6*; Bcl-xL conf: 11.6; MCL1 inh confirm: 6.6; GLD1 RNA confirm: 8.0

How did CCC(CNc1cc(OC)cc2cccnc12)NC1CCCCC1 (stereo unspecified) do in these assays?
MCL1 BIM primary: active; EBV gp42 inh: 22.0; MEX-5 binding: -10.6; GLD-1 TGE inh: 33.5*; BCLXL inh: active; Bcl-xL conf: 50.0*; MCL1 inh confirm: 62.1*; GLD1 RNA confirm: -5.8

What do the screens show for `NC(=O)CNC(=O)C1CCN(S(=O)(=O)c2ccc(-n3cnnn3)cc2)CC1`?
MCL1 BIM primary: 4.4; MEX-5 binding: 1.8; GLD-1 TGE inh: -2.0; BCLXL inh: 0.8

What do the screens show for `COc1ccc2[nH]c(C)c(CCN(Cc3cccs3)C(=S)Nc3ccccc3)c2c1`?
MCL1 BIM primary: 87.8*; EBV gp42 inh: 8.6; MEX-5 binding: -1.9; GLD-1 TGE inh: 46.4*; BCLXL inh: 79.4*; Bcl-xL conf: 38.1*; MCL1 inh confirm: 59.2*; GLD1 RNA confirm: 10.9

What do the screens show for `CCN(C(=O)COC(=O)c1cc(-c2cccc3ccccc23)nc2ccccc12)C1CCS(=O)(=O)C1` (stereo unspecified)?
MCL1 BIM primary: 97.7*; EBV gp42 inh: -6.8; GLD-1 TGE inh: 38.6*; BCLXL inh: 91.0*; Bcl-xL conf: 49.6*; MCL1 inh confirm: 73.5*; GLD1 RNA confirm: 12.0

What do the screens show for `Cc1c(C(=O)N2CCC3(CC2)CC(=O)c2ccccc2O3)cccc1[N+](=O)[O-]`?
MCL1 BIM primary: -0.1; MEX-5 binding: 0.2; GLD-1 TGE inh: 43.8*; BCLXL inh: -1.2; GLD1 RNA confirm: -3.7

What do the screens show for `COc1ccccc1NC(=O)CCCCCN1C(=O)c2cccc([N+](=O)[O-])c2C1=O`?
MCL1 BIM primary: 5.2; MEX-5 binding: -0.4; GLD-1 TGE inh: 2.8; BCLXL inh: 6.9

How did Cc1cc(C)nc(Sc2nc(Cl)nc(N(c3ccccc3)c3ccccc3)n2)n1 do in these assays?
MCL1 BIM primary: 7.7; EBV gp42 inh: -2.2; MEX-5 binding: 0.5; GLD-1 TGE inh: 0.4; BCLXL inh: 8.7

Results for CCOC(=O)c1ccc(NC(=O)CN(c2ccc(C)cc2)S(=O)(=O)c2c(C)n[nH]c2C)cc1 ?
MCL1 BIM primary: 105.7*; EBV gp42 inh: 16.4; MEX-5 binding: 1.7; GLD-1 TGE inh: 74.3*; BCLXL inh: 92.2*; Bcl-xL conf: 6.2; MCL1 inh confirm: 7.7; GLD1 RNA confirm: -0.1

How did O=C(NNC(=S)NC(=O)c1ccccc1[N+](=O)[O-])c1ccccc1O do in these assays?
MCL1 BIM primary: 21.1; EBV gp42 inh: 4.5; MEX-5 binding: inconclusive; GLD-1 TGE inh: 8.7; BCLXL inh: 12.6

What do the screens show for `Cc1ccc(-n2c(C)nc3c(cnn3-c3ccc(C)c(C)c3)c2=O)cc1C`?
MCL1 BIM primary: 78.9*; EBV gp42 inh: -10.4; MEX-5 binding: -0.8; GLD-1 TGE inh: 75.4*; BCLXL inh: 75.6*; Bcl-xL conf: 13.9; MCL1 inh confirm: 6.7; GLD1 RNA confirm: -0.1

Results for O=C1CCN(S(=O)(=O)c2ccccc2)CCN1CCOCc1ccc(Cl)cc1 ?
MCL1 BIM primary: 4.6; EBV gp42 inh: -21.8; MEX-5 binding: -0.1; GLD-1 TGE inh: 2.5; BCLXL inh: 3.9

Results for CCOC(=O)c1c(-c2ccccc2)oc2cc(CN(C)C)c(O)c(CN(C)C)c12 ?
MCL1 BIM primary: 48.9*; MEX-5 binding: -1.9; GLD-1 TGE inh: 37.2*; BCLXL inh: 35.0*; GLD1 RNA confirm: 7.0

Results for COc1ccc2nc(N3CCC(O)CC3)c(C#N)cc2c1 ?
MCL1 BIM primary: 38.0; EBV gp42 inh: 45.5; MEX-5 binding: -16.4; GLD-1 TGE inh: 36.8*; BCLXL inh: 41.9*; GLD1 RNA confirm: 30.8*

Results for Cc1ccc(N=C(N)N=C(N)N)cc1 ?
MCL1 BIM primary: -4.9; EBV gp42 inh: -12.8; MEX-5 binding: -1.0; GLD-1 TGE inh: -6.2; BCLXL inh: -7.4

What do the screens show for `C/C(=N/NS(=O)(=O)c1cccc([N+](=O)[O-])c1)c1ccncc1`?
MCL1 BIM primary: 9.6; MEX-5 binding: -1.1; GLD-1 TGE inh: 5.0; BCLXL inh: 3.0

How did Oc1ccccc1C=Nc1cccc2ccccc12 do in these assays?
MCL1 BIM primary: 10.4; MEX-5 binding: 0.7; GLD-1 TGE inh: 5.0; BCLXL inh: 12.3

How did O=C1CC(/C=C/c2ccc([N+](=O)[O-])cc2)=Nc2ccccc2N1 do in these assays?
MCL1 BIM primary: 1.9; EBV gp42 inh: 0.4; GLD-1 TGE inh: -0.8; BCLXL inh: 0.2

Results for O=C1/C(=C\c2ccco2)NC(=S)N1c1ccccc1 ?
MCL1 BIM primary: 49.7*; EBV gp42 inh: 2.6; MEX-5 binding: -2.3; GLD-1 TGE inh: 55.0*; BCLXL inh: 33.9*; Bcl-xL conf: 13.5; MCL1 inh confirm: 16.5; GLD1 RNA confirm: -3.4

How did CC(OC(=O)/C(C#N)=C/c1ccc(N(C)C)cc1)C(=O)NCc1ccco1 (stereo unspecified) do in these assays?
MCL1 BIM primary: 128.8*; MEX-5 binding: -2.9; GLD-1 TGE inh: 76.8*; BCLXL inh: 110.6*; Bcl-xL conf: 99.0*; MCL1 inh confirm: 141.9*; GLD1 RNA confirm: 56.0*

Results for O=C1CCCC2=C1Sc1ccc(Cl)cc1N2 ?
MCL1 BIM primary: 77.5*; EBV gp42 inh: 53.8*; MEX-5 binding: inconclusive; GLD-1 TGE inh: 50.0*; BCLXL inh: 69.4*; Bcl-xL conf: 63.6*; MCL1 inh confirm: 73.7*; GLD1 RNA confirm: 11.4

How did Nc1c(O)ccc2c1C(=O)c1ccccc1C2=O do in these assays?
MCL1 BIM primary: 105.1*; EBV gp42 inh: 145.7*; MEX-5 binding: -39.4*; GLD-1 TGE inh: 72.4*; BCLXL inh: 105.4*; Bcl-xL conf: 111.3*; MCL1 inh confirm: 127.2*; GLD1 RNA confirm: 53.4*
